Screens: PubChem BioAssay, National Center for Advancing Translational Sciences (NCATS)
HPGD block = HPGD (human) dehydrogenase inhibition. P15428. purified HPGD, NADH fluorescence kinetic, PGE2 substrate. hit rate 4.3% among 150,000. AID 894. Potency, µM, usual class: inhibitors
Target sequence (P15428 whole entry, looked up): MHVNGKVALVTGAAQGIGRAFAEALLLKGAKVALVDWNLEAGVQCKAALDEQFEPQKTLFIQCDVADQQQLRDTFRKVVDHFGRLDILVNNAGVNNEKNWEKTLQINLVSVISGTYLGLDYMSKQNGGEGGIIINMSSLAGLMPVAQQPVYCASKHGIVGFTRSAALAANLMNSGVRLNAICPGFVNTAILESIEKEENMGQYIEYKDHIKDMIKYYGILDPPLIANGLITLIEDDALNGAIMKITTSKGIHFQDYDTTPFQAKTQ
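20 nM HPGD preincubated 15 min at room temperature with compound in 50 mM Tris-HCl pH 8, 0.01% Tween 20. Started with 1 mM NAD+ and 30 uM prostaglandin E2; NADH fluorescence (360/450 nm) read 5 times over 30-s intervals, last minus first.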
ALDH1A1 inh = ALDH1A1 (human) enzyme inhibition. Potency, µM (titrated, usually from 75.3 µM), most hits filed as inhibitors. P00352. Purified ALDH1A1, NADH fluorescence, propionaldehyde substrate. hit rate 7.3% among 220,000
IMPase inh = membrane-permeable compound that blocks inositol monophosphatase | inhibition (IP1 accumulation), % at 46.1 µM | AID 901 | CHO-M1 cells, IP1 accumulation, HTRF TR-FRET ratio | P97697 | 120,000 tested, under 10 active; active = well fitted curve in the direction sought with a large enough effect in the signal ratio, not every such curve was filed as active; inconclusive = small, poorly fitted or top-dose-only effect, or a change in a side signal; inactive = no such curve, though single readings can be large or run the other way; the % refers to the signal ratio;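 note: cells stimulated with carbachol in lithium chloride buffer; higher means more IMPase inhibition seen as more IP1 and lower FRET ratio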
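Elevated IP1 in lysates lowers TR-FRET signal (665/620 ratio and 620 channel reported). Cells were CHO-M1, given carbachol (50 uM as added) plus 50mM LiCl, pH 7.4, 30 min, 37C; compounds titrated up to 46 uM; AC50 by Hill equation.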
Numbers stand for hits; ! = repeats disagree; [ ] = another dose, or the depositor's remark. Compounds with a hit are over-represented: about 9% of the library has one in this group of screens. Unless noted, calls come from the whole dose curve; as a rule, active = well fitted inhibition curve with a large enough effect (not every such curve was filed as active); inconclusive = small, poorly fitted or top-dose-only effect, or another doubt; inactive = no such curve, though single readings can be large or run the other way.

CCN(CC)S(=O)(=O)c1ccc(OC)c(N)c1 was read as ALDH1A1 inh inactive.
Screening CCCc1cc2c(=O)c(-c3ccc4c(c3)OCCO4)coc2cc1OS(C)(=O)=O returned HPGD block inactive and ALDH1A1 inh inconclusive.
O=C(CN1N=C(c2ccccc2)CCC1=O)NCCN1CCc2ccccc2C1 was read as HPGD block inactive, ALDH1A1 inh inactive and IMPase inh inactive.
Screening COc1ccc(-n2nc3c(c2NC(=O)c2ccc(S(=O)(=O)N4CCOCC4)cc2)CS(=O)C3)cc1 (stereo unspecified) returned ALDH1A1 inh 2.5µM.
O=C1c2cccnc2C(Nc2ccc(Cl)cc2)N1Cc1cccs1 (stereo unspecified) was read as ALDH1A1 inh 4.5µM.
Screening CC1=N/C(=C\c2ccc(OC(C)C)cc2)C(=O)N1c1ccc(C(=O)O)cc1 returned HPGD block 15.8µM and ALDH1A1 inh inactive.
`S=C(N/N=C/c1cccs1)NC1CC2CCC1C2` (stereo unspecified) gave ALDH1A1 inh 17.8µM.
`Cc1ccc2c(c1)nnn2C1CCN(C(=O)NC23CC4CC(CC(C4)C2)C3)CC1` gave HPGD block inactive, ALDH1A1 inh inactive and IMPase inh inactive.
`CCOc1ccc(S(=O)(=O)Nc2cccc(OC)c2)cc1` gave HPGD block inconclusive, ALDH1A1 inh inconclusive and IMPase inh inactive.
O=C1NC(CCc2ccccc2)C(=O)N1CCOc1ccccc1 (stereo unspecified) was read as ALDH1A1 inh inactive.
For CCNC(=O)c1ccc(C2SCC(=O)N2CCc2ccccc2)cc1 (stereo unspecified) the results were HPGD block 22µM and ALDH1A1 inh inactive.
For O=C(C1CCN(S(=O)(=O)N2CCC3(CC2)OCCO3)CC1)N1CCCCC1 the results were HPGD block 16µM and ALDH1A1 inh inactive.
For Cc1ccccc1C(=O)NC(=S)N(C)CCc1ccccn1 the results were ALDH1A1 inh inactive.
Cc1ccc2[nH]c(=O)c(CN(Cc3cccs3)Cc3nnnn3Cc3ccccc3)cc2c1 was read as HPGD block inconclusive, ALDH1A1 inh 14µM and IMPase inh inactive.
For COC(=O)[C@@]1(Cc2ccccc2)[C@H]2c3cc(C(=O)N4CCCC4)n(CCc4ccccn4)c3C[C@H]2CN1C(=O)c1ccccc1 the results were HPGD block inactive and ALDH1A1 inh inactive.
COc1ccc(C(=O)/C=C2/c3ccccc3CC(C)(C)N2C)cc1OC was read as HPGD block inactive and ALDH1A1 inh 23.8µM.
O=C(O)c1cc([N+](=O)[O-])ccc1NCCO was read as HPGD block inactive and ALDH1A1 inh inactive.
For CCN(CC)CCCNC(CC(=O)Nc1cccc([N+](=O)[O-])c1)C(=O)O (stereo unspecified) the results were HPGD block inactive and ALDH1A1 inh inactive.
`CCCCOC(=O)c1ccc(NC(=O)c2sc3nc(C)cc(C)c3c2N)cc1` gave IMPase inh inactive.
For CC(C)(C)c1ccc(S(=O)(=O)Nc2cccc(C3OCCCO3)c2)cc1 the results were HPGD block inactive and ALDH1A1 inh 25µM.
For Cc1ccc(C)c(Cn2c(=O)n(-c3ccc(CC(=O)NCc4ccco4)cc3)c(=O)c3sccc32)c1 the results were HPGD block inactive, ALDH1A1 inh inactive and IMPase inh inactive.
`Oc1ccc2ccccc2c1C=Nc1cc(C(F)(F)F)ccc1N1CCCC1` gave HPGD block inactive, ALDH1A1 inh inactive and IMPase inh inactive.
`O=[N+]([O-])c1c(Nc2ccccc2O)ccc2nonc12` gave ALDH1A1 inh inactive.
`COC(=O)c1ccc(C(NC(=O)OCc2ccccc2)/C(F)=C/[C@@H](C)C(=O)NC2CCCCC2)cc1` (stereo partly specified) gave HPGD block inactive and ALDH1A1 inh inactive.
For Cc1cccc(OCC(=O)Nc2cccc(C(=O)NCC(C)C)c2)c1 the results were HPGD block inactive and ALDH1A1 inh inactive.
For C/C=C1/NN(CCCN2CCN(c3cccc(Cl)c3)CC2)C(=O)N1CCOc1ccccc1 the results were HPGD block inactive and ALDH1A1 inh inactive.
Screening CCCCC1=CC2=C(c3ccco3)C(=O)C(C)(OC(=O)c3ccc(OC)cc3)C(=O)C2=CN1CCc1c[nH]c2ccccc12 (stereo unspecified) returned HPGD block inactive and ALDH1A1 inh inactive[13.5 µM].
For CC(C)(C)NCC1(CO)SC(N)=NC1=O (stereo unspecified) the results were HPGD block inactive, ALDH1A1 inh inactive and IMPase inh inactive.
For COCCN1C(=O)c2ccc(C(=O)O)cc2C1=O the results were HPGD block inactive, ALDH1A1 inh inconclusive and IMPase inh inactive.
For CC1CCCC(NC(=O)COC(=O)CCC2CCCC2)C1C (stereo unspecified) the results were HPGD block inconclusive, ALDH1A1 inh 11µM and IMPase inh inactive.
Screening COC(=O)c1c(C)[nH]c(C(=O)C(C)Sc2nnc(-c3cc(OC)c(OC)c(OC)c3)o2)c1C (stereo unspecified) returned HPGD block inactive, ALDH1A1 inh inactive and IMPase inh inactive.
Screening CCOC(=O)C1=C(C)NC(=S)NC1c1ccc(-c2ccc(Cl)cc2)o1 (stereo unspecified) returned HPGD block inactive and ALDH1A1 inh 4.47µM.
Screening Cc1ccc(Nc2nnns2)cc1 returned HPGD block 22µM, ALDH1A1 inh 2.5µM and IMPase inh inactive.
